Compounds with a hit are over-represented: about 4% of the library has one in this group of screens.
RecA intein inh = inhibitors of M. tuberculosis RecA intein splicing | P9WHJ3 | cell-free RecA intein splicing, fluorescence | inhibition, % (test concentration not listed) | 290,000 tested, 0.75% active | AID 2221; in the data active = inhibition above about 30%
FBA Mtb inh = Mtb fructose-bisphosphate aldolase inhibition; P9WQA3; purified M. tuberculosis FBA, fluorescence read-out; inhibition, % at 1 µM; 360,000 tested, 2.3% active; AID 588726; in the data active = inhibition above about 27%
GDH-TPI counter = counter-screen for M. tuberculosis FBA inhibitors: GDH-TPI coupled enzymes. GDH-TPI coupled enzyme counterscreen, NADH absorbance. inhibition, % at 4.8 µM. 360,000 tested, 1.2% active. AID 588335; in the data active = inhibition above about 30%
Mtb betalactam = beta-lactam sensitization of Mtb H37Rv; 330,000 tested, 0.27% active; AID 434955; inhibition, % at 25 µM; M. tuberculosis H37Rv growth with meropenem, percent inhibition;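 also: growth measured after seven days incubation then overnight dye step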
Mtb UGM inh = inhibitors of M. tuberculosis UDP-galactopyranose mutase; P9WIQ1; purified UGM, fluorescence polarization probe displacement; inhibition, % at 10 µM; 320,000 tested, 0.06% active; in the data active = inhibition above about 10%, passing the limit was not always enough
Rv3671c inh = Rv3671c (M. tuberculosis) protease inhibition; 320,000 tested, 0.048% active; P9WHR9; inhibition, % at 5.96 µM; AID 2606; in the data active = inhibition above about 38%;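 also: extracellular domain of Rv3671c used as enzyme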
Target sequence (P9WHR9 whole entry, looked up, the tested form may be a part): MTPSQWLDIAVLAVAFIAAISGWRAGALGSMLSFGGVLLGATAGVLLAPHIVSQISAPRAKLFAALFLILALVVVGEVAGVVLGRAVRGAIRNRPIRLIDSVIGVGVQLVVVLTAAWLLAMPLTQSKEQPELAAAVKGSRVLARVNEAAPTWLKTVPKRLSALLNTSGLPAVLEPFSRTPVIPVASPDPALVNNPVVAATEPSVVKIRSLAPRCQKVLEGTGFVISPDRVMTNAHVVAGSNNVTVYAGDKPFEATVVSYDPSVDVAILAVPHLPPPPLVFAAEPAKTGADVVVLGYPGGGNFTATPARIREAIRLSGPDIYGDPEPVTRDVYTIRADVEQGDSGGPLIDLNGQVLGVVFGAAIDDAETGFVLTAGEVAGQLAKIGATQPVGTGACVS
GFP chromo cs = counter-screen GFP chromophore formation inhibition. shares compounds with RecA intein inh. AID 434968. EC50, µM. cell-free GFP chromophore formation, fluorescence. 2,100 tested, 83% active
Numbers stand for hits; n = inactive; u = inconclusive; x = no result shown; + = active, no number. Unless noted, no rule for the calls is given here.

SMILES	RecA intein inh	FBA Mtb inh	GDH-TPI counter	Mtb betalactam	Mtb UGM inh	Rv3671c inh	GFP chromo cs
CCOC(=O)c1sc2nc(C(C)C)c3c(c2c1N)CC(C)(C)OC3	n	n	n	n	n	n	x
COc1ccc(OC(=O)OCc2ccccc2)cc1	x	n	n	x	x	x	x
CCN(C(=O)CSc1ncccc1C(=O)Oc1cccc([N+](=O)[O-])c1)c1cccc(C)c1	32.8	n	n	n	n	n	u
CCOCCCNC(=O)c1ccc2c(c1)ncn2C1CCCC1	n	n	n	n	n	n	x
CCOc1cc(C(c2c(C)[nH][nH]c2=O)c2c(C)[nH][nH]c2=O)cc(Br)c1OC	93	n	n	n	n	n	0.49
COc1cc(C(c2c(C)[nH][nH]c2=O)c2c(C)[nH][nH]c2=O)cc(Br)c1OC	99	n	n	n	n	n	0.63
Cc1cccc(C)c1NC(=O)c1ccc2sc([C@@H]3O[C@H](CO)[C@H](O)[C@H](O)[C@H]3O)nc2c1	x	n	n	x	x	x	x
CNc1cc(Cl)c2nonc2c1[N+](=O)[O-]	86	n	n	x	x	x	7.7
CCOC1OC(=O)C(Cl)=C1Nc1ccccc1C (stereo unspecified)	n	n	n	n	n	n	x
COC(=O)c1ccccc1-c1ccc(C(c2c(C)[nH][nH]c2=O)c2c(C)[nH][nH]c2=O)o1	95	n	n	n	n	n	0.45
CCCCn1cnc2c(c(CC#N)nn2-c2ccccc2)c1=N	x	n	n	x	x	x	x
COc1ccc(C(CNC(=O)c2ccc(-c3ccccc3)cc2)N(C)C)cc1OC (stereo unspecified)	n	n	n	n	n	n	x
CN1CCN(S(=O)(=O)c2ccc(CNC(=O)c3ccccc3)s2)CC1	n	n	n	n	n	n	x
COc1cc(/C=C(\C#N)c2nc3ccccc3o2)ccc1O	34	n	n	n	n	n	17
Cc1nn(-c2ccccc2)c(Cl)c1CN(C(=O)CCl)c1ccc(Cl)cc1	88.5	n	n	n	n	n	2.17
CCCC1=Nc2cc(C(=O)N3CCN(c4ccccn4)CC3)ccc2Sc2ccc(C)cc21	n	n	n	n	n	n	x
O=C(Nc1ccnn1C1CCN(Cc2c[nH]c3ccccc23)CC1)c1ccccc1	n	n	n	n	n	n	x
CC(C)c1[nH]nc2c1C(c1ccco1)C(C#N)=C(N)O2 (stereo unspecified)	64	n	n	n	n	n	29
CN1C(=O)/C(=N\OC(=O)c2cccc3ccccc23)c2ccccc21	38.0	n	n	n	n	n	32.3
Cc1cc(F)ccc1NC(=O)c1ccc(NS(=O)(=O)c2cccs2)cc1	x	n	n	x	x	x	x
Cc1nn(-c2ccccc2)c(Cl)c1CN(C(=O)CCl)c1cccc2ccccc12	67.5	n	n	x	n	n	6.28
Cc1ccc(OCC(=O)Nc2ccccc2C(=O)N2CCCC2)cc1	n	n	n	n	n	n	x
COC(C(=O)Nc1ccnn1C1CCN(Cc2ccccn2)CC1)c1ccccc1 (stereo unspecified)	x	n	n	n	n	n	x
NC1=C(Br)C(=O)c2ccccc2C1=O	89.6	n	n	n	n	n	5.38
Cc1nn(-c2ccccc2)c(Cl)c1/C=C1\SC(=S)N(CCCCCC(=O)O)C1=O	37	n	n	n	n	n	28
SMILES	RecA intein inh	FBA Mtb inh	GDH-TPI counter	Mtb betalactam	Mtb UGM inh	Rv3671c inh	GFP chromo cs
COc1ccc(N2C(=O)C(Cl)=C(N3CCN(Cc4ccccc4)CC3)C2=O)cc1	69	n	n	x	x	x	7.1
O=C(O)c1ccc(S(=O)(=O)/N=C2\C=C(Nc3ccccc3F)C(=O)c3ccccc32)cc1	94	n	n	n	n	n	0.17
O=C1C=C(c2ccc(C(=O)O)cc2)C[C@@H](c2ccc(F)cc2)C1	x	n	n	n	n	n	x
Cc1ccc(CNC(=O)C2CCC(=O)N(C3CC3)C2)cc1 (stereo unspecified)	n	n	n	n	n	n	x
O=C(NCc1ccc(Cl)cc1)C1CCCCN1S(=O)(=O)c1ccccc1 (stereo unspecified)	n	n	n	n	n	n	x
Cc1[nH][nH]c(=O)c1C(c1ccc(-c2ccc(Cl)c(C(=O)O)c2)o1)c1c(C)[nH][nH]c1=O	x	n	n	x	x	x	x
C[C@H](CO)N1C[C@H](C)[C@@H](CN(C)Cc2ccccc2)Oc2c(NS(=O)(=O)c3cn(C)cn3)cccc2C1=O	x	n	n	n	n	n	x
O=[N+]([O-])c1cc(S(=O)(=O)C(F)(F)F)ccc1Sc1nc2ccccc2[nH]1	82	n	n	n	n	n	1.5

From PubChem
